# Measured values: the supplement of paper PMC13380429
# Values without a mark were called inactive.
# Test system: Vero E6 infected with SARS-CoV-2
# Test: inhibition of SARS-CoV-2 cytopathic effect; higher = more antiviral protection, active = above 15
# Conditions: 48 h
Compound,inhibition of SARS-CoV-2 cytopathic effect (1 nM) [%],inhibition of SARS-CoV-2 cytopathic effect (8.33 nM) [%],inhibition of SARS-CoV-2 cytopathic effect (100 nM) [%],inhibition of SARS-CoV-2 cytopathic effect (833.33 nM) [%],inhibition of SARS-CoV-2 cytopathic effect (10000 nM)
N.N.[Cl][Pt][Cl] [cisplatin],1.16,0.86,0.61,3.21,1.76%
CCN1CCC[C@H]1CNC(=O)c1c(OC)ccc(Br)c1OC [remoxipride],-2.39,2.05,0.28,0.51,-1.54%
CN(C)C(=N)NCCC[C@H](N)C(=O)O [asymmetrical-dimethylarginine],-0.33,-0.09,-1.65,0.84,1.97%
CC(C)(N)CC12CC3CC(CC(C3)C1)C2 [somantadine],-2.05,-1.35,-0.66,-1.44,-6.1%
CC[C@@H](C)CNCC(=O)N1CCc2sccc2[C@@H]1COc1cccc(C)c1,2.77,3.61,2.09,1.08,-6.12%
CCC(=N\O)/C(C)=C/c1ccc(F)cc1,-0.84,-0.21,0.55,-0.42,-0.21%
CC(C)(O)CS(=O)(=O)Nc1ccc2c(c1)CCN(C(=O)COc1cccnc1)C2 [Nampt-IN-1],-1.96,-2.55,-5.64,-15.6,-25.6%
COc1ccc2cc([C@H](C)C(=O)O)ccc2c1 [naproxen],3.38,3.96,1.16,-1.2,0.68%
O=[N+]([O-])/N=C1\NCCN1Cc1ccc(Cl)nc1 [imidacloprid],0.83,5.02,6.8,5.42,3.01%
CC(C)(C)c1cc(C(C)(C)C)c(NC(=O)c2c[nH]c3ccccc3c2=O)cc1O [ivacaftor],-1.65,1.11,-2.96,-10.4,-4.71%
O=c1c(-n2ccnn2)c[nH]n1-c1cc(N2CCOCC2)ncn1 [molidustat],1.15,-0.02,-0.4,3.64,2.32%
C=CCn1c(=O)c2cnc(Nc3ccc(N4CCN(C)CC4)cc3)nc2n1-c1cccc(C(C)(C)O)n1,-1.29,2.7,0.63,-3.99,-6.53%
COc1ccc(NC(=O)c2ccc(C(=N)N(C)C)cc2)c(C(=O)Nc2ccc(Cl)cn2)c1 [betrixaban],-1.01,0.96,-0.6,1.17,-3.48%
CCOCCn1c(C2CCN(CCc3ccc(C(C)(C)C(=O)O)cc3)CC2)nc2ccccc21 [bilastine],-1.57,-0.88,-1.39,-1.14,-0.38%
CC1(C)S[C@@H]2[C@H](N3C(=O)[C@@H](c4ccccc4)NC3(C)C)C(=O)N2[C@H]1C(=O)O [hetacillin],-0.32,0.69,0.82,2.11,2.77%
COc1ccc(Cl)cc1[C@]1(F)C(=O)Nc2cc(C(F)(F)F)ccc21 [flindokalner],2.54,0,-1.3,1.03,-0.62%
COc1ccc(CCN(C)CCCC(C#N)(c2cc(OC)c(OC)c(OC)c2)C(C)C)cc1OC (stereo not given) [gallopamil],-0.29,0.76,-0.41,0.33,-2.43%
CC/C(=C(\c1ccccc1)c1ccc(OCCN(C)C)cc1)c1ccccc1 [tamoxifen],-0.39,1.81,0.36,0.06,11.2%
O=C1Cc2c([nH]c3ccc(Br)cc23)-c2ccccc2N1 [kenpaullone],-1.82,-2.19,0.37,0.56,12%
CN(C)CCOc1ccc(/C(=C(/CCCl)c2ccccc2)c2ccccc2)cc1 [toremifene],1.37,1.85,1.34,2.22,23.7% (active)

Compound,inhibition of SARS-CoV-2 cytopathic effect (1 nM) [%],inhibition of SARS-CoV-2 cytopathic effect (8.33 nM) [%],inhibition of SARS-CoV-2 cytopathic effect (100 nM) [%],inhibition of SARS-CoV-2 cytopathic effect (833.33 nM) [%],inhibition of SARS-CoV-2 cytopathic effect (10000 nM)
CCN(CC)CCCCNc1ncc2cc(-c3c(Cl)cccc3Cl)c(NC(=O)NC(C)(C)C)nc2n1,-1.36,-1.31,2.1,-1.78,13.4%
O=c1c2ccccc2[se]n1-c1ccccc1 [ebselen],0.19,3.3,2.73,3.17,-3.01%
O=S1(=O)N[C@H]2CCCN2c2ccccc21,-9.82,-6.86,-6.43,-8.3,-12.2%
COc1cc2nc(C3CC3)nc(N3CCN(c4ccccc4OC)CC3)c2cc1OC,-1.86,-1.01,-1.01,1.94,-4.17%
Cc1c(O)c(=O)ccn1C [deferiprone],0.05,0.64,1.45,3.35,0.91%
O=C(O[C@H]1C[N+]2(CCCOc3ccccc3)CCC1CC2)C(O)(c1cccs1)c1cccs1 [aclidinium],-0.75,-1.25,-2.4,1.93,1.6%
COc1cc(NC(C)CCCN)c2ncccc2c1 (stereo not given) [primaquine],1.68,2.25,0.83,1.27,3.23%
CC(ONC(=O)c1cc(C(F)(F)F)cc(C(F)(F)F)c1)C(=O)Nc1ccc(Cl)cc1 (stereo not given),1.52,-0.64,0.05,-2.31,5.49%
CC(C)CN(C[C@@H](O)[C@H](Cc1ccccc1)NC(=O)O[C@H]1CCOC1)S(=O)(=O)c1ccc(N)cc1 [amprenavir],-0.22,1.43,-0.29,-1.76,-0.72%
O=C(OC(C(F)(F)F)C(F)(F)F)N1CCC(C(O)(c2ccc3c(c2)OCO3)c2ccc3c(c2)OCO3)CC1,-1.87,0.04,-0.31,-1.03,0.49%
COc1cc(C(=S)N2CCOCC2)cc(OC)c1OC [sulmetozine],-6.81,-0.82,1.75,-0.02,2.55%
FC(F)(F)c1ccc(CNc2ccc(Cc3c[nH]c4ncc(Cl)cc34)cn2)cn1 [pexidartinib],0.78,3.65,0.98,0.96,11.6%
CN1[C@@H]2CC[C@H]1C[C@@H](OC(c1ccc(F)cc1)c1ccc(F)cc1)C2 [3-alpha-bis-(4-fluorophenyl)-methoxytropane],0.13,1.33,-2.46,-1.34,-5.09%
Nc1nc(NC2CC2)c2ncn([C@H]3C=C[C@@H](CO)C3)c2n1,-0.53,-0.06,0.24,0.84,0.33%
COc1cc([C@@H]2c3cc4c(cc3[C@@H](O[C@@H]3O[C@@H]5CO[C@@H](C)O[C@H]5[C@H](O)[C@H]3O)[C@H]3COC(=O)[C@H]23)OCO4)cc(OC)c1OP(=O)(O)O [etoposide-phosphate],-3.4,-1.24,-0.75,-0.98,1.67%
C[N+]1(C)CCC(OC(=O)C(O)(c2ccccc2)C2CCCC2)C1 (stereo not given) [glycopyrrolate],-3.43,-1.27,-0.55,-0.2,-1.06%
O=C(O)c1ccccc1C(=O)Nc1ccc(-c2ccccc2)cc1 [kartogenin],3.34,2.53,0.87,1.12,1.02%
OCCn1cc(-c2cnc3nnn(Cc4ccc5ncccc5c4)c3n2)cn1,1.37,2,1.01,2.71,2.26%
O=[N+]([O-])c1cn2c(n1)OC[C@@H](OCc1ccc(-c3ccc(OC(F)(F)F)cc3)nc1)C2,1.33,-0.87,-0.57,4.38,0.34%
CCOC(=O)Nc1ccc2c(c1)N(C(=O)CN(CC)CC)c1ccccc1CC2,-0.45,0.56,1.77,0.29,0.79%
